Screens: PubChem, National Center for Advancing Translational Sciences (NCATS)
A549 tox: A549 cytotoxicity, counter-screen for Nrf2 inhibitors; A549 ARE-Fluc cells, CellTiter-Fluor viability, 18-24 h; Potency, µM (highest dose often 46 µM), hits mostly inhibitors; hit rate 0.16% among 390,000; AID 504648
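A549 ARE_Fluc cells in 5% FBS OPTI-MEM were exposed to compounds in concentration-response for 18-24 h at 37 deg C. Viability was read by CellTiter-Fluor fluorescence (Ex 405/Em 525) after 30 min, before the luciferase read.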
Nrf2 activator: activators of Nrf2 (ARE) signaling; AREc32 ARE-luciferase reporter (MCF7-derived line), luminescence, 24 h; Potency, µM (titrated, usually from 46.1 µM), usual class: activators; hit rate 0.31% among 410,000; note: nearly all actives have a fitted effect of over 65% in size
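ARE-driven firefly luciferase activity in AREc32 cells measured after a 24 hr compound exposure at 37 deg C, using Steady-Glo reagent and a 30 min room-temperature hold.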
Nrf2 block: Nrf2 pathway inhibition; A549 ARE-Fluc reporter, luciferase luminescence, 18-24 h; Potency, µM (top dose mostly 46 µM), actives largely listed as inhibitors; hit rate 2.1% among 360,000; AID 504444; note: nearly all actives have a fitted effect of over 60% in size
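Concentration-response testing used A549 ARE_Fluc cells at 5000 cells/well. Following an 18-24 h compound incubation, viability was read by fluorescence (Ex 405/Em 525) and luciferase output by luminescence.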
Pin1 inhibitor: inhibitors of human Pin1; Pin1 FP peptide displacement, HiFluor488, 10 min; hit rate 0.009% among 390,000; Q13526; Potency, µM (doses to about 115 µM), actives largely listed as inhibitors; active = well fitted inhibition curve with a large enough effect in the polarisation, with a control signal flat, not every such curve was filed as active; inconclusive = small, poorly fitted or top-dose-only effect, or effect the other way, or a change in a side signal; inactive = no such curve, though single readings can be large or run the other way; the % refers to the polarisation
Target sequence (Q13526 whole entry, looked up): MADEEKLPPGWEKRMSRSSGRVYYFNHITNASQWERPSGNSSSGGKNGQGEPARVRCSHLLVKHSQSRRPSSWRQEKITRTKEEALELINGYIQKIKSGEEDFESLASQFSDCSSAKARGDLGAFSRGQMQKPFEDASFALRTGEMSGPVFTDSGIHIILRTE
A number is an active result; . = inactive; ? = inconclusive; / = no result shown; ! = repeats disagree; [ ] = remark or other dose. Hits are enriched below; roughly 2.2% of the tested compounds scored in any of these assays. Unless noted, calls come from the whole dose curve; as a rule, active = well fitted curve in the direction sought with a large enough effect; inconclusive = small, poorly fitted or top-dose-only effect, or another doubt; inactive = no such curve, though single readings can be large; an effect the other way counts as inactive or inconclusive.

SMILES	A549 tox	Nrf2 activator	Nrf2 block	Pin1 inhibitor
O=S(=O)(Nc1cccc(-c2ccc(N3CCCCC3)nn2)c1)c1ccc(Cl)s1	.	.	/	?
Cn1c(=O)n(C)c2cc([N+](=O)[O-])c(N3CCN(C(=O)c4cccc(F)c4)CC3)cc21	.	.	9.2µM	.
O=S(=O)(c1ccc2c(c1)OCCO2)N1CCN(c2nc(-c3ccccc3)nc3ccccc23)CC1	.	/	?	.
COc1ccc2cc(C(C)C(=O)Nc3cccc(S(=O)(=O)N(C)C)c3)ccc2c1 (stereo not drawn)	.	.	16µM	.
CCCN1CCN(c2nnc(-n3cccc3C(=O)Nc3cc(Cl)ccc3C)s2)CC1	.	.	?	.
CCOc1ccc2[nH]c3c(N4CCc5ccccc5C4)ncnc3c2c1	.	.	?	.
COc1ccc(/C=C2\SC(=O)NC2=S)cc1OC	12µM	?	?	?
COc1ccc(NC(=O)c2sc3nc(C)c(C(=O)Nc4ccc(C)cc4C)c(-c4cccs4)c3c2N)cc1	.	.	.	?
Cc1ccc(C)c(C(=O)COc2ccccc2[N+](=O)[O-])c1	.	22.4µM	.	.
CCS(=O)(=O)N1CC(=O)N(c2cccc(C)c2C)C(C)(C(=O)NC2CCCCC2)C1 (stereo not drawn)	.	.	?	.
O=C(CSC1=NCCS1)Nc1ccc(S(=O)(=O)N2CCCCCC2)cc1	.	.	15µM	.
O=[N+]([O-])c1ccc(Sc2cc[n+]([O-])c3ccccc23)c([N+](=O)[O-])c1	?	?	16µM	.
CCCS(=O)(=O)N1CCN(c2cc3c(cc2[N+](=O)[O-])n(C)c(=O)n3C)CC1	.	.	12µM	.
Cc1ccc(N=C(NOCc2ccc(Cl)cc2Cl)c2nonc2N)c(C)c1	.	.	23.1µM	.
COc1cc2cc(C(=O)N3CCOCC3)cc(-c3ccc(C)cc3)c2cc1OC	?	.	18.4µM	.
COc1cc(NC(=O)C(OC(=O)CNC(=O)c2ccccc2)c2ccccc2)c(OC)cc1Cl (stereo not drawn)	.	/	.	.
CCOc1ccc(NC(=O)C2CCN(c3nnc(-n4c(C)ccc4C)s3)CC2)cc1	.	?	.	.
Cc1cc2c(s1)c1cnn(Cc3ccc(F)c(C)c3)c(=O)c1n2C	.	/	.	.
COCCNC(=O)c1ccc(-n2c(-c3ccccc3)cc3c2CCC(C)C3)cc1 (stereo not drawn)	.	10µM	.	.
Cc1ccc(CNC(=O)Cn2cc(S(=O)(=O)Cc3ccccc3F)c3ccccc32)cc1	.	.	.	.
O=S(=O)(c1ccc(C(F)(F)F)cc1)N1CCN(c2nc(-c3cccs3)nc3ccccc23)CC1	.	/	.	.
O=C(COc1cccc(NC(=O)c2ccccc2)c1)c1ccccc1	.	.	21µM	.
CCc1ccccc1NC(=O)CSc1nc2n[nH]c(C)c2c(=N)n1-c1cccc(OC)c1	?	.	18µM	?
CN(CC(=O)N1CC=C(c2ccccc2)CC1)S(=O)(=O)c1ccc2c(c1)c(=O)n(C)c(=O)n2C	.	.	.	.
COc1cc2c(cc1OC)C(COc1ccc3c(C)cc(=O)oc3c1)N(C(=O)c1ccccc1C)CC2 (stereo not drawn)	.	.	.[9.27 µM]	.
SMILES	A549 tox	Nrf2 activator	Nrf2 block	Pin1 inhibitor
c1ccc(Cc2nnc(N3CCCCC3)c3ccccc23)cc1	?	.	18µM	.
Cc1noc(C)c1CSCC(=O)N1CCN(c2ccc([N+](=O)[O-])cc2)CC1	?	.	21µM	.
CCCC1O[C@@H]2C[C@H]3[C@@H]4CCC5=CC(=O)C=C[C@]5(C)[C@H]4[C@@H](O)C[C@]3(C)[C@]2(C(=O)CO)O1 (stereo partly drawn)	.	.	?	.
CCCCN(CC)C(=O)Cn1nc(C)c2c(C)n(-c3ccccc3)nc2c1=O	.	.	.	.
CCCCC(=O)Nc1cc(-c2cn3cccnc3n2)ccc1C	.	.	/	.
CCn1c(=O)sc2cc(NS(=O)(=O)c3ccc(C)cc3)ccc21	.	.	18.4µM	.
COc1ccc(S(=O)(=O)N(CC(=O)Nc2ccc(OC)cc2OC)c2ccc(Cl)cc2)cc1	.	.	.	.
CCOC(=O)c1cccc(NC(=O)CN2C(=O)c3ccccc3Sc3ncccc32)c1	.	.	.	.
CCn1c(CN2CCN(c3cccc(Cl)c3)CC2)nc2c1c(=O)[nH]c(=O)n2C	.	.	?	.
CCc1ccc2[nH]c(=O)c(C(c3nnnn3CC3CCCO3)N3CCCc4ccccc43)cc2c1 (stereo not drawn)	?	.	23µM	.
CCn1c(-c2ccccc2Cl)nn(CC(=O)Nc2cc(Cl)ccc2Cl)c1=S	.	.	16µM	.
O=[N+]([O-])c1cccc(-c2nc(-c3ccccc3)no2)c1	.	3.98µM	?	.
COc1ccc(/C=C2\SC(c3ccc(C)cc3)=NC2=O)cc1OC	.	.	16µM	?
O=C(CSc1cccc[n+]1[O-])Nc1cc([N+](=O)[O-])ccc1Cl	.	10µM	.	.
COc1ccc2[nH]c(C(=O)N/N=C/c3ccc(O)cc3O)cc2c1	.	.	2.31µM	.
O=C(NC(=S)Nc1ccccc1N1CCCCC1)c1ccco1	.	.	.	.
Cc1cccc(NC(=O)CCc2c(C)nc3c(c(C)nn3C(C)(C)C)c2C)c1C	.	.	18µM	.
CCc1ccc(NC(=O)Cn2c(=O)c3cccn3c3ccccc32)cc1	.	.	23µM!	.
O=C(COc1ccccc1[N+](=O)[O-])NNC(=O)Nc1cccc2ccccc12	.	14.1µM	?	.
COc1cc(C2CC(=O)Nc3c2c(C)nn3-c2nncc(-c3ccccc3)n2)cc(OC)c1OC (stereo not drawn)	.	.	?	.
Cc1ccccc1-n1c(SCC(=O)Nc2ccccc2Cl)nc2n[nH]c(C)c2c1=N	.	.	?	.
CC(=O)OCC(NC(=O)C(C)NC(=O)OC(C)(C)C)C1OC(n2cc(F)c(=O)[nH]c2=O)C(OC(C)=O)C1OC(C)=O (stereo not drawn)	.	/	.	.
CN(C)S(=O)(=O)c1cccc(NC(=O)c2ccc3nccnc3c2)c1	?	.	5.8µM	.
CCOCCCNC(=O)c1c(NC(=O)c2cc(=O)c3cc(C)c(C)cc3o2)sc2c1CCC2	.	.	.	.
Cc1cccc(C(=O)NCC(=O)OCC(=O)c2ccc3ccccc3c2)c1	.	/	.	.
SMILES	A549 tox	Nrf2 activator	Nrf2 block	Pin1 inhibitor
COc1ccc2oc3cc(C)[n+]([O-])c(-c4ccc(Br)cc4)c3c2c1	?	.	23.1µM	.
N=c1ccn(Cc2ccccc2Cl)cc1	?	.	/	.
CCC(C)(C)n1nnnc1CN1CCN(c2nc3cc(OC)ccc3cc2C#N)CC1	.	.	18.4µM	.
CCCCOc1ccc(Br)cc1/C(C)=N/NC1=NCCN1	12µM	.	?	.
O=C(c1c(F)c(F)c(F)c(F)c1F)N1CCN(c2cccc(C(F)(F)F)c2)CC1	?	.	.	.
C=CCOc1c(Br)cc(CNc2ccc(NC(=O)C(C)C)c(OC)c2)cc1OC	.	.	9.2µM	.
Cc1ccc(S(=O)(=O)N2CCN(c3cc4c(cc3[N+](=O)[O-])n(C)c(=O)n4C)CC2)cc1	.	.	?	.
O=c1c(Sc2ccccc2)c(C(F)(F)F)[nH]n1-c1ccccc1	?	.	20.6µM	.
